Source: PubChem (The Scripps Research Institute Molecular Screening Center)
In the library only some 1.1% were active in any assay of this set; here they are far more common.
HTR5A ag ctr – HTR5A agonism, opioid heterodimer counter-screen | HTR5A agonist assay, luminescence, cell-based | activation, % at 9.3 µM | hit rate 0.61% among 340,000 | AID 504692; in the data active means activation mostly above about 9.5%, no sharp cut-off; inactive means mostly below about 7.6%;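 further: 0% = cells with vehicle only and 100% = reference agonist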
Target sequence (P47898 whole entry, looked up): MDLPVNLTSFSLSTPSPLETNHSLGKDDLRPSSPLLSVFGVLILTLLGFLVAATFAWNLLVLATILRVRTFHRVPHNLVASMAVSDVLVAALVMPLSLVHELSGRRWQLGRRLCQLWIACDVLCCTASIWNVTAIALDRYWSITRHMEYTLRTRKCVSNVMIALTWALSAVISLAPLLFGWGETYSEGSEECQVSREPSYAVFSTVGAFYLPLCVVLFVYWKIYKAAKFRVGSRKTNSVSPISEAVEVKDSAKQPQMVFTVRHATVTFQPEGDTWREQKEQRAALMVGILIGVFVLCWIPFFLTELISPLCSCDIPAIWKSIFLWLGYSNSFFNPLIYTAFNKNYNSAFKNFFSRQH
MOR-DOR ag – OPRM1-OPRD1 heterodimerization agonism. P35372+P41143. cells, luminescence. activation, % at 9.3 µM. hit rate 0.3% among 340,000. AID 504326; in the data active means activation above about 18%;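 further: 0% = vehicle-treated cells and 100% = reference agonist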
HTR5A inv ag – counter-screen for OPRM1-OPRD1 inverse agonists: human HTR5A inverse agonism. P47898. HTR5A cell line, luminescence. inhibition, % at 9.3 µM. hit rate 0.083% among 340,000. AID 504634; in the data active means inhibition mostly above about 23%, no sharp cut-off; inactive means mostly below about 18%;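 further: 0% = cells with DMSO and 100% = no-cell wells with DMSO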
OPRM1-OPRD1 inv – mu-delta opioid heterodimer inverse agonism; AID 504357; inhibition, % at 9.3 µM; cell-based MOR-DOR heterodimer luminescence; P35372+P41143; hit rate 0.21% among 340,000; in the data active means inhibition above about 22%, passing the limit was not always enough;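 further: 0% = cells with DMSO and 100% = wells without cells with DMSO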
* marks the source's active call; other numbers are inactive results; i = inactive; + = active, no number.

SMILES	HTR5A ag ctr	MOR-DOR ag	HTR5A inv ag	OPRM1-OPRD1 inv
COc1cc(C2N(C)C(=O)c3ccccc3N2C)ccc1O (stereo not given)	9.5*	-4	-35	19
O=C1c2cccc3cccc(c23)C(=O)C1(O)O	-4	-9	15	46*
COc1cc(CC(NC(C)=O)C(=O)NC2CCN(c3nc(OC)nc(OC)n3)CC2)cc(OC)c1 (stereo not given)	2	-2	-5	9
O=C(c1ccc(Cl)c(S(=O)(=O)N2CCOCC2)c1)N1CCN(c2ccccn2)CC1	-1	-4	-8	14
NS(=O)(=O)c1ccc(NC2=CC(=O)C(=O)c3ccccc32)cc1	9.6*	8	-36	-39
O=C(c1ccc(Cl)c(S(=O)(=O)N2CCCC2)c1)N1CCN(c2ccccn2)CC1	12*	3	-66	-14
CC(=O)N(c1ccccc1)C1CCCC1	1	-2	8	13
Cc1ccccc1N1CCN(C2CCCN(C(=O)CCC3(C)CC3)C2)CC1 (stereo not given)	10*	-4	-15	22
C/C(=N\NC(=O)CCC(=O)Nc1ccc(C)c(C)c1)C1CC1	3	-2	-12	13
Cc1ccc(S(=O)(=O)c2nnn3c2nc(N2CCC(C(N)=O)CC2)c2ccccc23)cc1	-5	-2	3	9
COc1ccc(NS(=O)(=O)c2cccc(C(=O)NCc3ccccc3CN3CCCC3)c2)cc1	12*	-1	-36	2
N#C/C(=C(/O)COC(=O)c1ccc(O)cc1)c1nc2ccccc2[nH]1	3	-2	-9	10
CCN(CC(=O)Nc1c(F)cccc1F)C(=O)CC1CCCC1	11*	-3	-29	17
Cc1c(CCOC(=O)C23CC4CC(CC(C)(C4)C2)C3)sc[n+]1CC(=O)c1ccccc1	2	-1	-5	5
CCCNC(=O)CS(=O)(=O)Cc1nc(-c2cccc(OC)c2)oc1C	13*	0	-3	-1
COc1ccc(CCN(Cc2cc3ccc(C)cc3[nH]c2=O)C(C)=O)cc1OC	4	-1	12	4
CCc1ccc(S(=O)(=O)/N=C2/C=C(Sc3ncn[nH]3)C(=O)c3ccccc32)cc1	4	30*	17	-143
COCCCNC(=O)/C=C/c1cccc(Cl)c1	0	0	3	0
COc1ccccc1-n1c(=S)sc2c(=O)n(Cc3ccco3)c(SC)nc21	10*	1	-12	-7
CC1CCN(C(=O)C(NS(=O)(=O)c2cccc3nsnc23)C(C)C)CC1 (stereo not given)	-5	-2	12	13
CCN(CC)c1ccc(C(=C2C=CC(=[N+](CC)CC)C=C2)c2ccccc2)cc1	-2	52*	8	-229
O=C(COc1cccc(Br)c1)N/N=C1\CCCc2ccccc21	14*	0	3	3
Cc1cc(C)c(OCCCNC2CCCC2)c(Br)c1	-2	1	9	-7
CC1OC(CC(=O)O)CC2=C1C(=O)c1c(O)cccc1C2=O (stereo not given)	-5	30*	21	-130
CC(C)(C)c1ccc(C(=O)NCC(=O)OCCN2C(=O)c3ccccc3C2=O)cc1	-1	-2	-23	9
SMILES	HTR5A ag ctr	MOR-DOR ag	HTR5A inv ag	OPRM1-OPRD1 inv
CCCCN(C(=O)CCN1C(=O)C2CC=CCC2C1=O)c1c(N)n(CCCC)c(=O)[nH]c1=O (stereo not given)	-6	-1	1	8
Cc1cccc(-c2ccc3c(c2)C2CC3CCN2C)c1 (stereo not given)	-3	1	9	-4
O=C1C=C(O)C(n2cncn2)C(c2ccc(F)cc2)C1 (stereo not given)	-5	1	14	-4
COc1ccc(Cn2c(=S)[nH]c3cc(C(=O)NCc4cccnc4)ccc3c2=O)cc1	13*	-2	-38	12
CCOC(=O)c1coc(CNC(=O)c2c(C)oc3c2CCCC3)c1	15	0	-36	0
COc1cc(C2CC(c3cccs3)=NN2C(=O)CCl)ccc1OC(F)F (stereo not given)	59*	74*	-144	-414
Cc1occc1-c1nnc(SCC(=O)Nc2ccccc2N2CCCCC2)n1C	9.8*	2	-16	-12
CCC(CC)c1nnc(NC(=O)CC(C)c2ccccc2)s1 (stereo not given)	12*	5	-39	-26
COc1ccc(OC)c(-c2cc(C3CCN(c4cc(Cl)nc(N)n4)CC3)[nH]n2)c1	10*	1	-5	-3
CCSc1nnc(NC(=O)c2cccc3ccccc23)s1	6	6	-16	-29
O=C(COC(=O)c1ccc(Cl)c(S(=O)(=O)N2CCCC2)c1)NCc1ccccc1	0	0	-1	0
CCCCN(C)CCNC(=O)c1ccc2c(c1)NC(=O)C(N1CCCCC1)S2 (stereo not given)	12*	-1	-25	3
CCOc1ccc(Cn2nnc(C(=O)Nc3cc(C)cc(C)c3)c2N)cc1	12*	6	-31	-30
O=C(NC(=S)NC(c1ccccc1)c1ccncc1)c1ccccc1 (stereo not given)	8	2	31	-10
O=C(NC(Cc1ccccc1)C(=O)NC1CC1)OCc1ccccc1 (stereo not given)	12*	1	27	-7
O=C(NCCN1CCOCC1)C(=O)c1c[nH]c2ccccc12	-2	-1	5	5
NC(=O)CN1CCN(c2cccc(Cl)c2)CC1	14*	-2	0	10
CCc1cc2c(COC(=O)c3cc(S(=O)(=O)N4CCOCC4)ccc3F)cc(=O)oc2cc1O	0	-3	0	12
COc1cc2c(cc1OC)C(c1cccc(OC)c1OC)CC(=O)N2 (stereo not given)	0	-4	1	19
CC1CCN(c2c(NCC3CCC(C(=O)NCc4ccccc4Cl)CC3)c(=O)c2=O)CC1 (stereo not given)	3	2	-9	-10
O=C(COc1cccc(Br)c1)Nc1ccc(Cl)c(S(=O)(=O)N2CCOCC2)c1	9.3*	1	-36	-7
CCn1ccnc1CNCc1cn(-c2cc(C)ccc2C)nc1-c1ccccc1	-4	2	2	-12
COc1cccc(-c2nc(CS(=O)(=O)CC(=O)Nc3cc(F)ccc3F)c(C)o2)c1	11*	0	-14	-2
Nc1nc(Cl)cc(N2CCC(c3cc(-c4ccc(Cl)cc4)n[nH]3)CC2)n1	14*	6	-12	-33
Cc1cc(C(=O)NN)c2cc(Br)ccc2n1	13*	1	-41	-4
SMILES	HTR5A ag ctr	MOR-DOR ag	HTR5A inv ag	OPRM1-OPRD1 inv
CCOC(=O)C1=C(C)N(CCCC(=O)O)C(=O)NC1c1ccccc1 (stereo not given)	2	-3	-3	16
CCOc1ccc(-c2nnc(NC(=O)CCCOc3cccc(C)c3)o2)cc1	13*	8	-25	-46
Cc1ccc(S(=O)(=O)Nc2nc(C)c(C(=O)N/N=C/c3ccccc3)s2)cc1	13*	-2	-9	9
CCOC(=O)C1(CCOC)CCN(Cc2cccc(OCc3ccccc3)c2)CC1	5	6	-17	-30
CCC1Nc2ncnc(N3CCN(c4ccccn4)CC3)c2N(Cc2ccc(Cl)cc2)C1=O (stereo not given)	-29	-14	77*	80*
Cc1c(/C=N/n2cnnc2)c2ccccc2n1CCOc1ccc(Cl)cc1	6	1	-10	-4
